Drawing on PubChem BioAssay AID1273 (Columbia University Molecular Screening Center, 2008), this text covers inhibition and normalized cell count for 43 compounds.

Structures are written as SMILES. Screen size: about 130,000 compounds; about 1,200 (0.92%) were called active. The sample holds actives, similar compounds and a random draw of the others, so the mix is not that of the screen.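 The calls were made as follows: active = inhibition above the mean plus 3 SD, with well images judged a real hit on visual review (cut at about 60% in these data, passing the limit was not always enough); inconclusive = inhibition over the cutoff but images rejected on review; inactive = inhibition not above the cutoff.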

The test is described as follows: insulin gene promoter suppression in islet cells – imaging, TRM-6 cells (human fetal islet line), eGFP reporter, cell count, primary screen (AID 1273;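 as to normalized cell count: cells exposed to compound for 48 h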). To be noted: at 2 µM, reporter expression induced with tamoxifen; inhibition: stronger effect = higher value; normalized cell count: measured here: cell count, toxicity.
With `COc1ccc(N2CCN(C3CC(=O)N(c4ccc5c(c4)OCCO5)C3=O)CC2)cc1` (stereo unspecified), the inhibition was 91.7% (active) and the normalized cell count was 78.3%.
For the compound `S=C(NCc1cccnc1)Nc1ccc(Cl)cc1Cl`, the inhibition was -31.6% (inactive) and the normalized cell count stood at 122%.
The matching figures for `COC(=O)C1=C(C)N(C)C(=S)NC1c1cc(OC)ccc1OC` (stereo unspecified): 23.1% (inactive) and 118%.
The matching figures for `COC(=O)Nc1c(C)n(C)n(-c2ccccc2)c1=O`: 13.9% (inactive) and 53.7%.
In the case of `O=C(NCC1CCCO1)C(C(=O)c1ccccc1)n1cc(Cl)ccc1=O` (stereo unspecified), the inhibition was -40% (inactive) and the normalized cell count was found to be 104%.
As for `C#CCOCCOCCOCCNc1nc(N2CCN(C(=O)[C@H](C(C)C)n3cc(CCO)nn3)CC2)nc(N2CCN(C(=O)[C@H]([C@@H](C)CC)n3cc(CCCN=C(N)N)nn3)CC2)n1`, the inhibition was 70% (active) and the normalized cell count was 95.3%.
`Cc1cccc(Cn2c(N3CCN(c4ccccc4)CC3)nc3c2c(=O)n(C)c(=O)n3C)c1`: the inhibition was -28.1% (inactive) and the normalized cell count is 82.7%.
`Cc1nnsc1C(=O)Nc1cccc(Cl)c1C`: the inhibition is 50% (inactive) and the normalized cell count is 71.6%.
As for `COC(=O)NNC1=CC(=O)CC(C)(C)C1`, the inhibition was -26.7% (inactive) and the normalized cell count came to 74.6%.
Consider `Cc1nc([N+](=O)[O-])c(NCCCO)n1Cc1ccccc1`, for which the inhibition is 50% (inactive) and the normalized cell count was found to be 125%.
Take `Brc1ccc(-c2nnc(-c3ccccc3)o2)o1`: the inhibition was 19.1% (inactive) and the normalized cell count amounted to 142%.
For `CS(=O)(=O)N1CCc2cc(C(=O)Nc3ccccc3)ccc21` the same measures were 43.6% (inactive) and 103%.
Turning to `OC(c1nnc(-c2ccccc2)o1)c1cccs1` (stereo unspecified), the inhibition was 75% (active) and the normalized cell count stood at 106%.
`CC(=O)c1ccc(NC(=O)C(C)NCc2ccc(Cl)cc2)cc1` (stereo unspecified): the inhibition is -189% (inactive) and the normalized cell count was 58.5%.
Turning to `Clc1ccc(-c2csc(-c3ccncc3)n2)cc1`, the inhibition was -16.7% (inactive) and the normalized cell count came out at 49.8%.
Turning to `CCOC(=O)C1(Cc2ccc(Cl)cc2)CCN(C(=O)C2=NNC(=O)CC2)CC1`, the inhibition is -46.1% (inactive) and the normalized cell count is 93.7%.
As for `O=CN1CCN(C2CC(=O)N(c3ccc4c(c3)OCO4)C2=O)CC1` (stereo unspecified), the inhibition is 20.9% (inactive) and the normalized cell count amounted to 129%.
With `COc1ccc(C2CC(c3cccs3)=NN2C(=O)CSc2nncs2)cc1OC` (stereo unspecified), the inhibition was 66.7% (inactive) and the normalized cell count turned out to be 95.8%.
Turning to `COc1ccc(N2C(=O)/C(=C\c3ccco3)N=C2SCC(N)=O)cc1Cl`, the inhibition was 91.7% (active) and the normalized cell count stood at 75.5%.
As to `CC(C)(C)c1cc(=O)n2c(nc3ccccc32)[nH]1`, the inhibition is 29.4% (inactive) and the normalized cell count came to 245%.
For `C/C(=N\NC(=O)C(N)=O)c1ccc2c(c1)OCCO2`, the inhibition is -41.2% (inactive) and the normalized cell count amounted to 156%.
`COc1ccc2oc(=O)c(C(=O)N3CCCC3)cc2c1`: the inhibition was 44.4% (inactive) and the normalized cell count was 107%.
`CCn1c(SCc2ccccc2)nc2c(c1=O)SCC2`: the inhibition was 48.6% (inactive) and the normalized cell count turned out to be 108%.
For `O=c1c([N+](=O)[O-])cccn1Cc1ccc(F)cc1Cl`, the inhibition is 73.3% (active) and the normalized cell count was found to be 83.1%.
On to `CCC(=O)c1cc2c(cc1NC(=O)c1cccs1)OCCO2`, for which the inhibition was 80% (active) and the normalized cell count is 106%.
`O=C(Nc1ccc(-c2ccc3nncn3n2)cc1)C1CCCCC1`: the inhibition was -25% (inactive) and the normalized cell count is 193%.
For the compound `CCOC(=O)C1(Cc2cccc(OC)c2)CCN(C(C)CC(C)(C)O)CC1` (stereo unspecified), the inhibition was -275% (inactive) and the normalized cell count is 102%.
For `COc1ccc(OC)c(Cc2nnc(CCC(=O)NC3CCCC3)o2)c1`, the inhibition is 11.1% (inactive) and the normalized cell count came to 95.3%.
In the case of `Cc1cnc(NC(=O)C2CCCC2)s1`, the inhibition is 20.5% (inactive) and the normalized cell count turned out to be 280%.
For `Cn1nnnc1SCC(=O)N1CCN(C(c2ccccc2)c2ccccc2)CC1` the same measures were -18.9% (inactive) and 68.2%.
For `COCCNC(=O)NC(=O)COC(=O)C1(c2ccc(Cl)cc2)CC1`, the inhibition is 38.9% (inactive) and the normalized cell count stood at 75.1%.
Turning to `CCSc1nnc(NC(=O)c2ccc(C)cc2)s1`, the inhibition is -38.7% (inactive) and the normalized cell count was found to be 45.1%.
The matching figures for `CC(/C=N/NC(=O)c1ccncc1)=C\c1ccco1`: 23.1% (inactive) and 115%.
The matching figures for `CC(=O)c1cccc(NC(=O)N2CCCC2C(=O)NCCc2ccccc2)c1` (stereo unspecified): 82.1% (active) and 27.6%.
For `Cc1ccc(O)c(-c2cc(C(=O)NCc3ccccc3)[nH]n2)c1`, the inhibition is 7.14% (inactive) and the normalized cell count turned out to be 81.6%.
Turning to `CCCCCN1CC(O)=C(c2nc(-c3ccc(Cl)cc3)cs2)C1=N`, the inhibition was 81.1% (active) and the normalized cell count amounted to 67.1%.
In the case of `O=C(CSc1nnnn1-c1ccc2c(c1)CCC2)Nc1ccc2c(c1)OCCO2`, the inhibition was 28.6% (inactive) and the normalized cell count was found to be 88.2%.
Regarding `O=c1c(Cl)c(NC2CC2)cnn1-c1ccccc1`, the inhibition was -85% (inactive) and the normalized cell count was 114%.
For `CN(C)c1nccc(NCc2ccccc2)c1C#N` the same measures were 40.5% (inactive) and 140%.
With `CCOc1ccc(C(C)=O)cc1COC(=O)c1cnc(Cl)c(Cl)c1`, the inhibition was 83.3% (active) and the normalized cell count is 144%.
Take `CCCOc1ccc(NC(=O)C2CCCNC2=O)cc1` (stereo unspecified): the inhibition was 5.71% (inactive) and the normalized cell count came out at 82.1%.
Regarding `COC(=O)Cn1c2ccc(C)cc2c2nc(C)sc21`, the inhibition was 85.7% (active) and the normalized cell count is 32.4%.
`COc1cc(C(=O)NCc2ccc(-n3cccc3)cc2)cc(OC)c1OC`: the inhibition is 46.1% (inactive) and the normalized cell count amounted to 69%.
